# Compounds with a hit are over-represented: about 7.4% of the library has one in this group of screens.
# NPC1 prom act: activates the NPC1 promoter; 320,000 tested, 2.4% active; AID 485313; Potency, µM (top dose mostly 9.22 µM), inactives show at the highest dose activation, actives largely listed as activators; Huh7 NPC1 promoter luciferase reporter, 24 h; note: % of control where 0% means no effect; nearly all actives have a fitted effect of over 60% in size
#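 Stable NPC1-promoter luciferase Huh7 line; cpd (DMSO) 24 h, 37 °C, 5% CO2; Amplite luciferase reagent 10 min RT; luminescence readout. qHTS format.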
# Rab9 prom act: Rab9 promoter activation | Huh7 Rab9 promoter-luciferase reporter, luminescence, 24 h | Potency, µM (doses to about 9.22 µM), for inactives: top-dose activation, negative = inhibition, usual class: activators | 320,000 tested, 2.8% active; note: % of control where 0% means no effect; nearly all actives have a fitted effect of over 60% in size
#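 Huh7 cells stably carrying a Rab9 promoter-luciferase reporter, 1500 cells per well in OP-MEM I with 10% FBS, treated with compound 24 hours at 37C. Luciferase activity read by luminescence after 10 minutes with Amplite reagent.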
# SMN2 splice enh: enhancers of SMN2 splice variant expression | HEK293 SMN2-luciferase splicing reporter, luminescence, 30-36 h | AID 1458 | Potency, µM (doses to about 46.1 µM), inactives show at the highest dose activity change, positive = activation, usual class: activators | 210,000 tested, 2.8% active; note: % of control where 0% means no effect; nearly all actives have a fitted effect of over 55% in size
#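 HEK293 cells carry an SMN2 minigene-luciferase reporter in which exon 7 inclusion puts luciferase in frame. Cells were seeded at 2000 cells/well, attached for 10-12 hours, then exposed to compounds for 30-36 hours at 37C before ONE-Glo luminescence.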
# ELG1 genotoxic: inducers of genotoxicity in HEK293T ELG1-luciferase cells | HEK293T ELG1-luciferase reporter, luminescence, 16 h | 330,000 tested, 1.3% active | Potency, µM (series often up to 46 µM), for the others: at the highest dose activity change, positive = activation, most hits filed as activators; note: % of control where 0% means no effect; nearly all actives have a fitted effect of over 60% in size
#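 Screening used a luciferase reporter fused to human ELG1 in HEK293T cells. Luminescence was read on a CCD plate imager after 16 hr exposure and 30 min ONE-Glo incubation.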
# KinaseGlo FLuc: blocks Kinase-Glo luciferase, a counter-screen artifact; Kinase-Glo luciferase, ATP luminescence, 8 min; Potency, µM (highest dose often 38.3 µM), for the others: top-dose activity change, negative = inhibition, hits mostly inhibitors; 200,000 tested, 0.28% active; note: % is set by controls: 0 for no effect and ±100 for the full control effect; nearly all actives have a fitted effect of over 60% in size
#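 Substrate mix (final 50 mM imidazole pH 7.2, 50 mM KCl, 7 mM MgCl2, 10 uM ATP, 0.01% Tween 20, 0.05% BSA) plus pin-tool compound, then Kinase-Glo detection mix; 8 min ambient, luminescence read.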
# FLuc counter: firefly luciferase modulation, counter-screen for miR-21 project; Potency, µM (titrated, usually from 57.5 µM), for inactives: top-dose activity change, negative = inhibition, actives largely listed as inhibitors; AID 588342; P08659; 360,000 tested, 6.9% active; purified FLuc, Km substrates, luminescence inhibition;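 note: plate controls were vehicle for no effect and reference inhibitor for full effect; nearly all actives have a fitted effect of over 55% in size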
# Target sequence (P08659 whole entry, looked up): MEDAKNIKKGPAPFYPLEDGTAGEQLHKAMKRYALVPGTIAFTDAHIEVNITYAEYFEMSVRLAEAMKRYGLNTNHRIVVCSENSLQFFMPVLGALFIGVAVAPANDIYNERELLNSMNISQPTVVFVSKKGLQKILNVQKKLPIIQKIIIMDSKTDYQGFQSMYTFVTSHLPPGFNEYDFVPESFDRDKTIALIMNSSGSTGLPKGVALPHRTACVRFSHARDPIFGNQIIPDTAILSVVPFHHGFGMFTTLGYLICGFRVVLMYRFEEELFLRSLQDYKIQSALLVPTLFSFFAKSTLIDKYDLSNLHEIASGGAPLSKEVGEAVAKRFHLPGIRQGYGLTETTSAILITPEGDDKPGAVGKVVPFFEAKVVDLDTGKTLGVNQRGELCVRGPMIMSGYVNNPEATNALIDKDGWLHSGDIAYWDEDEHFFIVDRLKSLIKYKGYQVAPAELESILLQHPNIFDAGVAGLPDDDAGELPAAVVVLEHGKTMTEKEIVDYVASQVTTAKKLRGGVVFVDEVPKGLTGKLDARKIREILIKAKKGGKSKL
#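 Purified P. pyralis luciferase, 10 nM final, with Km-level 10 uM D-luciferin and 10 uM ATP in 50 mM Tris acetate pH 7.5, 10 mM Mg acetate, 0.01% Tween-20, 0.05% BSA; 6-point qHTS titration about 60 µM downward; luminescence read.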
# * hit, by the source's call; ? = inconclusive; . = not tested or not shown; [ ] = dose if it differs, or a comment. Calls come from the whole dose curve; as a rule, active = well fitted curve in the direction sought with a large enough effect; inconclusive = small, poorly fitted or top-dose-only effect, or another doubt; inactive = no such curve, though single readings can be large; an effect the other way counts as inactive or inconclusive. Potency is the fitted concentration of half-maximal effect.
SMILES,NPC1 prom act,Rab9 prom act,SMN2 splice enh,ELG1 genotoxic,KinaseGlo FLuc,FLuc counter
Cc1cccc(C)c1OCc1cc(=O)n2c3c(sc2n1)CCCC3,.,.,-1.6%,.,.,-20.7%
COc1ccc(C2=NN(c3ccccc3)C(c3ccc(OC)c(OC)c3)C2)cc1 (stereo unspecified),26.5%,?,.,6.0%,.,?
Nc1ccc(Nc2nc(-c3ccncc3)cs2)cc1,?,?,-3.4%,?,-4.4%,4.78µM*
COC(=O)[C@@H]1C[C@@]2(O)[C@@H](O)[C@@H](O)[C@@H](O)C[C@H]2N1CC1CC1,.,.,15.5%,.,-3.0%,.
COc1cc(Cl)cc(/C=C/c2ccc3cccc(O)c3n2)c1OC,?,?,.,13.5%,.,?
O=C(Nc1cccc(-c2cn3c(n2)SCC3)c1)c1ccc(Br)o1,-0.1%,-0.4%,11.2%,-1.3%,1.0%,?
Nc1cccc(-c2ccc(CO)o2)c1,0.0%,-0.3%,.,7.7%,-1.0%,16.9µM*
CC(C)CC(=O)Nc1ccc(Cl)c(-c2nc3ccccc3[nH]2)c1,.,.,.,.,.,-13.3%
COc1ccc(C2(CNC(=O)C(=O)Nc3ccc(F)cc3)CCCC2)cc1OC,.,.,-3.6%,.,.,-7.8%
CC(C)CN(C(=O)COC(=O)CNC(=O)c1sc2ccccc2c1Cl)C1CCS(=O)(=O)C1 (stereo unspecified),-1.5%,-6.0%,.,1.7%,.,12µM*
N#CC1(NC(=O)COC(=O)CNC(=O)c2sc3ccccc3c2Cl)CCCCC1,-2.9%,-3.2%,.,2.8%,.,?
CCOc1ccc(/C=C/c2nc(C#N)c(NC(C)CC)o2)cc1 (stereo unspecified),.,.,8.0%,.,.,3.7%
Cc1ccc(NC(=O)c2cc3cccc([N+](=O)[O-])c3[nH]2)cc1,3.16µM*,1.26µM*,.,?,.,2.39µM*
CCC1CN(C(=O)Nc2ccccc2C(F)(F)F)c2ccccc2S1 (stereo unspecified),.,.,.,.,.,-2.7%
CC(=O)NS(=O)(=O)c1ccc(NC(=O)c2ccccn2)cc1,-6.0%,-18.0%,0.2%,0.2%,-1.3%,-3.9%
COc1cccc([C@@H]2Oc3ccc(Br)cc3C[C@H]2OC(=O)NS(=O)(=O)c2ccc(C)cc2)c1,.,.,-4.1%,.,0.2%,.
Cc1cccc(C)c1OCC(=O)Nc1ccc2c(c1)OCCO2,13.1%,17.2%,.,?,.,?
CC(C)c1ccc2oc(-c3ccc(Cl)c(NC(=O)Cc4ccccc4)c3)nc2c1,.,.,12.0%,.,.,4.26µM*
COc1ccc(-c2nc3ccccc3n2OC(C)C(=O)O)cc1 (stereo unspecified),-1.8%,-0.4%,.,?,-1.6%,10.7µM*
COc1ccc(NC(=O)Cn2c(=O)oc3cc(S(=O)(=O)NC4CCCC4)ccc32)cc1OC,.,.,.,.,.,-7.3%
CN(C)c1ccc(C(=O)Nc2cccc(S(=O)(=O)NC3=NCCCCC3)c2)cc1,17.1%,26.0%,.,8.9%,.,.
Cc1ccc(-n2c(C)cc(C(=O)COC(=O)C3=NNC(=O)CC3)c2C)cc1,-1.9%,0.7%,-25.2%,18.4%,-0.5%,16.9µM*
O=C1C=CC(=O)c2c(O)c(Cl)c(Cl)c(O)c21,.,.,-14.5%,.,-9.2%,.
COc1ccc2c(c1)CCc1c(C(=O)Nc3c(C)nn(Cc4c(Cl)cccc4Cl)c3C)noc1-2,.,.,-0.7%,.,.,-6.8%
Cc1ccc(-c2nc3ccc(Cl)cc3n2OC(C)C(=O)O)cc1 (stereo unspecified),-0.1%,0.1%,?,?,-1.1%,10.7µM*
SMILES,NPC1 prom act,Rab9 prom act,SMN2 splice enh,ELG1 genotoxic,KinaseGlo FLuc,FLuc counter
COc1cccc(/C=N/Nc2ncnc3scc(-c4ccccc4)c23)c1OC,1.7%,-6.6%,-10.0%,-17.3%,-0.8%,12µM*
O=C(CSc1nnc(SCc2ccccc2)s1)N/N=C/c1c(Cl)cccc1Cl,6.9%,-1.0%,-4.7%,1.3%,0.7%,?
CCc1cccc(N2C(=O)CSC23C(=O)Nc2ccccc23)c1 (stereo unspecified),.,.,.,.,.,1.2%
CCOc1cc(C2c3c(n[nH]c3C)C(=O)N2c2ccc(C)cc2)ccc1O (stereo unspecified),-1.2%,5.8%,3.8%,6.4%,3.9%,1.1%
O=C(Nc1cccc(-c2nc3ccccc3s2)c1)c1cccs1,-2.2%,3.4%,?,-1.2%,0.5%,13.5µM*
CCOc1cc(C(=S)N2CCCCC2)ccc1OCC(=O)NCc1ccccc1,0.8%,-5.8%,-26.2%,0.5%,16.1%,16.9µM*
Cc1ccc(C(=O)C=CNNC(=O)c2ccccc2)cc1,11.9%,9.1%,.,-1.2%,.,23.9µM*
O=C(NCc1cccs1)c1cc(-c2cccc(Cl)c2)on1,25.9%,?,-1.2%,?,-0.4%,-1.9%
Cc1csc(NC(=O)c2cc3c(s2)-c2ccccc2OC3)n1,3.55µM*,?,?,16.7%,1.1%,?
c1ccc2cc(Sc3ncnc4c3oc3ccccc34)ccc2c1,?,?,-21.5%,0.8%,6.9%,16.9µM*
COc1ccc(N2CCN(C(=O)c3cccc(NC4=NC5CS(=O)(=O)CC5S4)c3)CC2)cc1 (stereo unspecified),2.5%,-5.4%,.,-0.8%,.,3.2%
O=C(Oc1ccc2ccc(O)cc2c1)c1ccccc1Cl,23.9%,0.3%,.,?,.,2.39µM*
Cc1cccc(Nc2nnc(SCC(=O)NC(=O)CN3CCCC3=O)s2)c1,-0.6%,-5.2%,.,6.8%,.,9.53µM*
O=C(Nc1cccc(-c2nc3ccccc3s2)c1)c1ccc2c(c1)OCO2,13.8%,-1.7%,-3.7%,1.0%,-1.1%,12µM*
COc1ccc(C(=O)/C=C\N2CCOCC2)cc1,13.6%,15.1%,.,?,-10.3%,23.9µM*
Nc1nc(SCC(=O)c2ccc(Br)cc2)c2[nH]cnc2n1,.,.,-12.6%[9.22 µM],.,-8.8%[7.66 µM],.
COc1ccc(CC(=O)N2CCc3cc(OC)c(OC)cc3C2COc2ccc3c(C)cc(=O)oc3c2)cc1OC (stereo unspecified),.,.,3.5%,.,.,1.9%
Cc1ccc(NC(=O)NCc2cccn2C)cc1C,3.98µM*,?,.,?,.,?
O=C(NCC1CCCO1)c1cn(-c2ccccc2)nc1-c1ccccc1 (stereo unspecified),14.3%,3.2%,.,-2.2%,.,6.75µM*
COC(=O)c1cc(-c2ccc(OC)cc2)n[nH]1,?,?,?,?,-4.9%,26.9µM*
COc1ccc(C(=O)c2cn(Cc3cccc(C)c3)c3cc4c(cc3c2=O)OCCO4)cc1OC,.,.,-3.3%,.,.,0.6%
COc1ccccc1OCCNC(=O)c1cccc(S(=O)(=O)NCc2ccccc2)c1,-3.5%,-7.0%,.,0.3%,.,-1.4%
Cc1ccc(-c2cc(C(=O)NCCc3ccc(S(N)(=O)=O)cc3)c3ccccc3n2)cc1,4.0%,14.5%,-2.3%,-8.9%,-6.5%,6.01µM*
Cc1ccc(NC(=S)NC(=O)c2ccc(Br)o2)c(C)c1,?,2.82µM*,8.91µM*,?,-2.5%,9.53µM*

# High-throughput results deposited in PubChem BioAssay by National Center for Advancing Translational Sciences (NCATS).
